Columns and labels:
Assay in all cases: yeast three-hybrid, YBZ-1, SC-Leu-His + 0.5 mM 3-AT, 4 days
Settings in all cases: tags: N-Gal4 AD-HA kept; label: inside an RPR1-promoter hybrid RNA with tandem MS2 sites; ssRNA
[1] = target: PUM1 PUF domain R4-TPV (Homo sapiens, UniProt Q14671 828-1176, N971T;H972P;Q975V)
Outline: (§1)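 A centromeric plasmid in strain YBZ-1 co-expressed Pumilio-1 PUF domain libraries, randomized at the three base-contacting residues of each repeat, with matching RNA elements; the strain carries a LexA–MS2 coat fusion and a HIS3 reporter. After four days on SC-Leu (input) or SC-Leu-His + 0.5 mM 3-AT (selection), the repeat regions were PCR-amplified and Illumina-sequenced. The interaction score is the log change in variant frequency from input to selection, using log2 and a pseudocount of 1 where absent.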

[2] = target: PUM1 PUF domain R8-VFK (Homo sapiens, UniProt Q14671 828-1176, N1122V;Y1123F;Q1126K)
Outline: as §1

[3] = target: PUM1 PUF domain R5-GRY (Homo sapiens, UniProt Q14671 828-1176, C1007G;Q1011Y)
Outline: as §1

[4] = target: PUM1 PUF domain R5-SKC (Homo sapiens, UniProt Q14671 828-1176, C1007S;R1008K;Q1011C)
Outline: as §1

[5] = target: PUM1 PUF domain R5-FRK (Homo sapiens, UniProt Q14671 828-1176, C1007F;Q1011K)
Outline: as §1

[6] = target: PUM1 PUF domain R5-RYE (Homo sapiens, UniProt Q14671 828-1176, C1007R;R1008Y;Q1011E)
Outline: as §1

[7] = target: PUM1 PUF domain R3-VWG (Homo sapiens, UniProt Q14671 828-1176, C935V;R936W;Q939G)
Outline: as §1

[8] = target: T1, PUM1 PUF domain R6-NRS (Homo sapiens, UniProt Q14671 828-1176, Y1044R;Q1047S)
T1 sequence: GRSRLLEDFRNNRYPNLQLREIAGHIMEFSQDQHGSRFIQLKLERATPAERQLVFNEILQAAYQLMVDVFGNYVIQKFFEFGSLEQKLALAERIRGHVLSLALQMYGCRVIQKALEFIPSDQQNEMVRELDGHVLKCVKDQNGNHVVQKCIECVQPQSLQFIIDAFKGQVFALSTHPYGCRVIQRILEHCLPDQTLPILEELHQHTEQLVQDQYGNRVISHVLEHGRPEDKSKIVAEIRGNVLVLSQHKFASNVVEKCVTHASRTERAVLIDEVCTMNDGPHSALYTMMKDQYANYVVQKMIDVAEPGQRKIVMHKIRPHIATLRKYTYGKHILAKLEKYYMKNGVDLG
Outline: as §1

[9] = target: PUM1 PUF domain R4-RIY (Homo sapiens, UniProt Q14671 828-1176, N971R;H972I;Q975Y)
Outline: as §1

[10] = target: PUM1 PUF domain R4-GPY (Homo sapiens, UniProt Q14671 828-1176, N971G;H972P;Q975Y)
Outline: as §1

GGCUAGAACUAGUGGAUCCCCCGGCGCCCGGCGGCUCGAGCCCGGGUAAGUGUAUAUAGUCUGCAUGCCGCCGGGCGCCAUGCCUGCAGGUCGACUCUAGAAAACAUG
binding signal [1]: 2.96 log2 enrichment (interaction score)

GGCUAGAACUAGUGGAUCCCCCGGCGCCCGGCGGCUCGAGCCCGGGUAAGUGUACAUAGUCUGCAUGCCGCCGGGCGCCAUGCCUGCAGGUCGACUCUAGAAAACAUG
binding signal [1]: 2.89 log2 enrichment (interaction score)

GGCUAGAACUAGUGGAUCCCCCGGCGCCCGGCGGCUCGAGCCCGGGUAAGCGUAAAUAGUCUGCAUGCCGCCGGGCGCCAUGCCUGCAGGUCGACUCUAGAAAACAUG
binding signal [2]: 4.7 log2 enrichment (interaction score)

GGCUAGAACUAGUGGAUCCCCCGGCGCCCGGCGGCUCGAGCCCGGGUAAGUGUCAAUAGUCUGCAUGCCGCCGGGCGCCAUGCCUGCAGGUCGACUCUAGAAAACAUG
binding signal [3]: 0.08 log2 enrichment (interaction score)
binding signal [4]: 1.38 log2 enrichment (interaction score)
binding signal [5]: 3.81 log2 enrichment (interaction score)

GGCUAGAACUAGUGGAUCCCCCGGCGCCCGGCGGCUCGAGCCCGGGUAAGUGUUAAUAGUCUGCAUGCCGCCGGGCGCCAUGCCUGCAGGUCGACUCUAGAAAACAUG
binding signal [3]: 3.13 log2 enrichment (interaction score)
binding signal [6]: 4.59 log2 enrichment (interaction score)
binding signal [4]: 3.5 log2 enrichment (interaction score)
binding signal [5]: 3.62 log2 enrichment (interaction score)

GGCUAGAACUAGUGGAUCCCCCGGCGCCCGGCGGCUCGAGCCCGGGUAAGUGUAAGUAGUCUGCAUGCCGCCGGGCGCCAUGCCUGCAGGUCGACUCUAGAAAACAUG
binding signal [7]: 1.81 log2 enrichment (interaction score)

GGCUAGAACUAGUGGAUCCCCCGGCGCCCGGCGGCUCGAGCCCGGGUAAGUGUAAAUAGUCUGCAUGCCGCCGGGCGCCAUGCCUGCAGGUCGACUCUAGAAAACAUG
binding signal [3]: 3.42 log2 enrichment (interaction score)
binding signal [1]: 2.59 log2 enrichment (interaction score)
binding signal [7]: 4.18 log2 enrichment (interaction score)
binding signal [8]: 3.98 log2 enrichment (interaction score)
binding signal [5]: 2.17 log2 enrichment (interaction score)
binding signal [9]: 7.23 log2 enrichment (interaction score)
binding signal [10]: 2.92 log2 enrichment (interaction score)

GGCUAGAACUAGUGGAUCCCCCGGCGCCCGGCGGCUCGAGCCCGGGUAAGUGUAAUUAGUCUGCAUGCCGCCGGGCGCCAUGCCUGCAGGUCGACUCUAGAAAACAUG
binding signal [7]: 2.33 log2 enrichment (interaction score)

Reference: paper PMC8384837, “Expanding the binding specificity for RNA recognition by a PUF domain”
